The record followed here is PubChem BioAssay.

Test [1] addresses Albumin (Bos taurus) (UniProt P02769). Put plainly: compounds binding labelled BSA control protein – biochemical, small-molecule microarray, Alexa647 label, 635/667 nm fluorescence, artefact control for SMM control protein annotation, profiling panel (AID 1118).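 Further: score merges 667 nm emission intensity and signal-to-noise per printed compound spot.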 The following applies: BSA-A647 binding, fluorescence 635 nm, higher = more signal.
Test [2] is described as follows: probe aXIP binding to arrayed compounds – biochemical, NeuroSMM set, 635/667 nm fluorescence, primary screen (AID 1119).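 Further: probe is the protein aXip251-270 applied at 1 µg/mL to compound-printed slides; binding of probe to printed compounds measured as 667 nm fluorescence plus signal to noise.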 The following applies: small-molecule microarray, higher = more signal, called active from +8 up or from −8 down.
Test [3] can be described thus: probe aNOTCH3 binding on compound microarray – biochemical, small-molecule microarray, 635/667 nm fluorescence, primary screen (AID 1120).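 Further: probe is a biotin-tagged antibody raised against NOTCH3 rather than NOTCH3 protein; score merges spot fluorescence near 667 nm with spot signal to noise.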 The following applies: higher = more signal.
A short description of test [4]: probe aNOTCH2 binding on compound microarray – biochemical, small-molecule microarray, 635/667 nm fluorescence, primary screen (AID 1121).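 Further: score merges feature fluorescence read at 667 nm with its signal to noise.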 The following applies: higher = more signal.
In test [5] the target is Carbonic anhydrase 2 (Homo sapiens) (UniProt P00918). Put plainly: compounds binding carbonic anhydrase 2 – biochemical, small-molecule microarray, Alexa647-labelled CAII, profiling panel (AID 1122). The following applies: CAII-A647 binding fluorescence, higher = more signal.
Test [6] in a line: COS7 lysate on small-molecule microarray, probe aHis, 635 nm (AID 1123).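 Further: z-score combines 667nm fluorescence intensity with signal-to-noise per printed compound spot.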 The following applies: COS7 cell lysate, fluorescence, higher = more signal.
A short description of test [7]: probe aLAP1 signal on lysate-treated microarray – cell lysate, small-molecule microarray, COS7 lysate, primary screen (AID 1124).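 Further: lysate comes from COS7 cells expressing LAP1 and is applied at 0.3 µg/mL; score merges spot fluorescence near 667 nm with signal-to-noise over triplicate slides.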 The following applies: probe aLAP1, fluorescence, higher = more signal.
The subject of test [8] is Sam68 (KHDRBS1). Put plainly: compounds binding KHDRBS1 protein – biochemical, small-molecule microarray, 635 nm fluorescence, primary screen (AID 1125).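 Further: score merges 667 nm channel intensity with signal to noise over triplicate slides.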 The following applies: higher = more signal.
Test [9] has as its system Chordin-like protein 2 (CHRDL2). Put plainly: compounds binding chordin-like 2 – biochemical, small-molecule microarray, 635 nm fluorescence, primary screen (AID 1126).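 Further: printed compound slides probed with Chrdl2 protein at 4 µg/mL for 1 h at 4 C; score merges 667 nm emission intensity with signal to noise over three replicate slides.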 The following applies: fluorescence 635 nm, higher = more signal.
The target of test [10] is Concanavalin-A (Canavalia ensiformis) (UniProt P02866). Put plainly: compounds binding concanavalin A lectin – biochemical, small-molecule microarray, Alexa647 label, 635 nm, artefact control for SMM control protein annotation, primary screen (AID 1127).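 Further: z combines 667 nm emission intensity with signal-to-noise across three replicate slides.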 The following applies: ConA-A647 binding fluorescence, higher = more signal.
Sequence of Concanavalin-A (Canavalia ensiformis) (P02866 whole entry, looked up): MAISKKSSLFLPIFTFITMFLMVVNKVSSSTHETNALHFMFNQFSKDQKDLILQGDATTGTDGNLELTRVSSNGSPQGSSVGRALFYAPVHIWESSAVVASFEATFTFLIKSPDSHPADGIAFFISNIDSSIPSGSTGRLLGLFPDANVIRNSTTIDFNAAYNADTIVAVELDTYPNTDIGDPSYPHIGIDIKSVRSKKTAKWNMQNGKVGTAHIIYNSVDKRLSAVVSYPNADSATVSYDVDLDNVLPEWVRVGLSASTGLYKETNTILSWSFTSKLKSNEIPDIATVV
Test [11] is described as follows: compounds binding Alexa647 anti-His antibody – biochemical, small-molecule microarray, 635 nm fluorescence, artefact control for SMM control protein annotation, primary screen (AID 1128).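 Further: score merges feature fluorescence with signal-to-noise for each printed compound spot.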 The following applies: higher = more signal.
The test system of test [12] is Human papillomavirus type 1a E7 protein (residues 1-88). Put plainly: HPV1a E7 small-molecule binders, primary screen, biochemical, small-molecule microarray, residues 1-88, 635 nm (AID 1129). The following applies: small-molecule microarray binding, fluorescence 635 nm; higher = more signal.
Test [13] deals with Focal adhesion kinase 1 (Homo sapiens) (UniProt Q05397). Put plainly: PTK2 protein binding on printed compound slides – biochemical, small-molecule microarray, 635/667 nm fluorescence, BSA, DTT, primary screen (AID 1130).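 Further: composite of spot emission at 667 nm and signal to noise over triplicate slides.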 The following applies: 635 nm fluorescence, higher = more signal.
Sequence of Focal adhesion kinase 1 (Homo sapiens) (Q05397 whole entry, looked up): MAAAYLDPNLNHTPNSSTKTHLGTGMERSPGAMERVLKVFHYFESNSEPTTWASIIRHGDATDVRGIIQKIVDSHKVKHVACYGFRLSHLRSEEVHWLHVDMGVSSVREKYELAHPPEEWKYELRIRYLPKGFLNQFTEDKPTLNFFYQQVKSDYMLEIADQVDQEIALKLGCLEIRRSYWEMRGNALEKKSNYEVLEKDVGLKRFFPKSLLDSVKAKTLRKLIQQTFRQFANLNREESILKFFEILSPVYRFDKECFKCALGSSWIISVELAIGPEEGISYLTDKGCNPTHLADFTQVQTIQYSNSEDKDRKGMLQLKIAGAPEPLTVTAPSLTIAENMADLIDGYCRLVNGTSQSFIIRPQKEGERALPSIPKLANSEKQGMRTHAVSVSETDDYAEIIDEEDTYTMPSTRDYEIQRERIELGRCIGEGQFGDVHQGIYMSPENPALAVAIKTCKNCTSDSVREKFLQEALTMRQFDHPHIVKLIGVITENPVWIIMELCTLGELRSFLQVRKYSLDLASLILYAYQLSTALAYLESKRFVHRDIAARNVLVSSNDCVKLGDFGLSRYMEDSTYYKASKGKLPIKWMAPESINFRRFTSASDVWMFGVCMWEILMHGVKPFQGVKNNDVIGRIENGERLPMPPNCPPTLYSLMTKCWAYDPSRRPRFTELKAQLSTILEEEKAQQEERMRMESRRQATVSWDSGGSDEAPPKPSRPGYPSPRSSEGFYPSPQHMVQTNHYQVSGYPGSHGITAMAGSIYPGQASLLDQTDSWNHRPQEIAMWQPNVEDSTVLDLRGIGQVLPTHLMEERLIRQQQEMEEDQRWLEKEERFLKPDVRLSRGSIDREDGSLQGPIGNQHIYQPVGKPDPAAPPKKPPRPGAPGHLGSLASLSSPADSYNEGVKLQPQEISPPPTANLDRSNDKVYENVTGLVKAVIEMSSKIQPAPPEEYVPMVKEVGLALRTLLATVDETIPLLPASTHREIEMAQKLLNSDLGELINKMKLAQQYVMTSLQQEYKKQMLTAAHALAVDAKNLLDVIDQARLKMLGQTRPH
Test [14] concerns Fibrinogen (Alexa647-labelled). Put plainly: Alexa647-fibrinogen binding to printed small molecules – biochemical, small-molecule microarray, 635/667 nm fluorescence, artefact control for SMM control-protein annotation, profiling panel (AID 1131).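 Further: z-score merges 667 nm fluorescence with per-spot signal-to-noise over triplicate slides.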 The following applies: fibrinogen-A647 binding fluorescence, higher = more signal.
The target in test [15] is Follistatin (Homo sapiens) (UniProt P19883). Put plainly: FST protein binding to printed compounds – biochemical, small-molecule microarray, 635/667 nm fluorescence, primary screen (AID 1132). The following applies: 635 nm fluorescence, higher = more signal.
Sequence of Follistatin (Homo sapiens) (P19883 whole entry, looked up): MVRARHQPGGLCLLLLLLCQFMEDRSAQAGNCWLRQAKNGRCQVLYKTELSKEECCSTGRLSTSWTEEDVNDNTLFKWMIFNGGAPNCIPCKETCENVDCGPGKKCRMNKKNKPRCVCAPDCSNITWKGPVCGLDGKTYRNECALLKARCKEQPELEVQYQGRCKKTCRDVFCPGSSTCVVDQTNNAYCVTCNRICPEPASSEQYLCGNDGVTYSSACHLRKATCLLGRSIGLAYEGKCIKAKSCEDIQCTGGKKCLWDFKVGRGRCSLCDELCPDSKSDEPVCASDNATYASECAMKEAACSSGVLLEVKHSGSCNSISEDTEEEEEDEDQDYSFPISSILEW
Test [16] addresses Fibroblast growth factor 2 (Homo sapiens) (UniProt P09038). Put plainly: basic fibroblast growth factor binding to printed compounds – biochemical, small-molecule microarray, 635/667 nm fluorescence, primary screen (AID 1133). The following applies: FGF2, fluorescence 635/667, higher = more signal.
Test [17] is described as follows: JC-1 mitochondrial potential readout, lung cancer cells – cell-based, A549, JC-1 fluorescence, basal, 24 h, 100 nL, profiling panel (AID 1138).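 Further: A549 lung adenocarcinoma cells under basal conditions with no added stimulus; test concentration not given here.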 The following applies: higher = more signal.
Test [18] deals with Lefty1. Put plainly: Lefty1 protein binding to printed compounds – biochemical, small-molecule microarray, 635/667 nm fluorescence, primary screen (AID 1139). The following applies: fluorescence 635/667, higher = more signal.
The test system of test [19] is wheat germ agglutinin (Triticum aestivum), Alexa647-labelled. Put plainly: Alexa647-WGA lectin binding to printed small molecules – biochemical, small-molecule microarray, 635/667 nm fluorescence, artefact control for SMM control-protein annotation, profiling panel (AID 1140).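 Further: score merges 667 nm feature emission with signal to noise over triplicate slides.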 The following applies: WGA-A647 binding, 635 nm fluorescence, higher = more signal.
The target in test [20] is Luciferin 4-monooxygenase (Photinus pyralis) (UniProt P08659). Put plainly: inhibition of purified Photinus pyralis luciferase – biochemical, luminescence, purified enzyme, 2006 set, primary screen (AID 1141).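 Further: cell-free assay with purified firefly luciferase at 100 ng per well in PBS; test concentration not given here.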 The following applies: purified firefly luciferase, SteadyGlo luminescence, 30 min; higher = more signal, called active from +8 up or from −8 down.
Sequence of Luciferin 4-monooxygenase (Photinus pyralis) (P08659 whole entry, looked up): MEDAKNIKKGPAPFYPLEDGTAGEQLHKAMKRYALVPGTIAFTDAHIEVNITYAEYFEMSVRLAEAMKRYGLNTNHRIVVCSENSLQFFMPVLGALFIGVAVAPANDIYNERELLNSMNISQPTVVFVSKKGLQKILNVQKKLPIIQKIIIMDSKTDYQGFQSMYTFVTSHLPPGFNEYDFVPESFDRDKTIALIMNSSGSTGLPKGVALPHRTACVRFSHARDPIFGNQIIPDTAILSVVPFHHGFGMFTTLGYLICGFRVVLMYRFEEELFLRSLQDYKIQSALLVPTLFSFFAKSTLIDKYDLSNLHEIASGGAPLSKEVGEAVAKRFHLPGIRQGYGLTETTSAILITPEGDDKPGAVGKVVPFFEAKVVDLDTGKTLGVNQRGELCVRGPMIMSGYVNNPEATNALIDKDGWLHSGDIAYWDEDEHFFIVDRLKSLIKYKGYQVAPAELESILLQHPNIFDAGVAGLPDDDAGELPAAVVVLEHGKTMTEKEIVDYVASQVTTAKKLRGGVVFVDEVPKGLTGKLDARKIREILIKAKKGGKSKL

Calls of active or inactive are those of the source.

Sequence of Albumin (Bos taurus) (P02769 whole entry, looked up): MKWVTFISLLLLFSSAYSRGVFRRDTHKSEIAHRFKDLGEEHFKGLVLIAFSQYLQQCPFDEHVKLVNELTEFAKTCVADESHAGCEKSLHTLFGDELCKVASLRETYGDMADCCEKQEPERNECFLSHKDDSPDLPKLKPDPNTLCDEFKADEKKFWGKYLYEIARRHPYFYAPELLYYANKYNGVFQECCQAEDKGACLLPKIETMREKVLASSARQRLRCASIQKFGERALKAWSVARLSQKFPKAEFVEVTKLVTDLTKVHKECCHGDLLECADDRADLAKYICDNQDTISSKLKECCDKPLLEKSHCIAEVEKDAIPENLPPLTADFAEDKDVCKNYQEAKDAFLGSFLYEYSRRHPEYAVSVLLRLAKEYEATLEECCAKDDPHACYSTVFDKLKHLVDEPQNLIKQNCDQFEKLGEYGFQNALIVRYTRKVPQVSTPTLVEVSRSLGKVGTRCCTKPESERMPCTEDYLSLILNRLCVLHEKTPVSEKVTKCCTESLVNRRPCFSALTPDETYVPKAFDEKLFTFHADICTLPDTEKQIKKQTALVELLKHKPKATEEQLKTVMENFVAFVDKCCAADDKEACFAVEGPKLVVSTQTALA
Sequence of Fibroblast growth factor 2 (Homo sapiens) (P09038 whole entry, looked up): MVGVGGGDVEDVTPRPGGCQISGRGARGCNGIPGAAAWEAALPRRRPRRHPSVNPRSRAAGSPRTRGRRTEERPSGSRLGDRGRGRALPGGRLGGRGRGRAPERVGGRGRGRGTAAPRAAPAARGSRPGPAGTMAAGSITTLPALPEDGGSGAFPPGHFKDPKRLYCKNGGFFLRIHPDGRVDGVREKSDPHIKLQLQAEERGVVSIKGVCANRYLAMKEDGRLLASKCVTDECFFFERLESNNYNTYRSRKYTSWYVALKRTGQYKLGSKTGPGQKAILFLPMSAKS

For the compound `CC(C)C[C@@H]1NC(=O)[C@@]23C(=O)N[C@@H](Cc4ccccc4)C2[C@H](C)[C@@]2(C)O[C@H]2C3/C=C/CC/C=C/CNC(=O)[C@@H](C)NC1=O` (stereo not given in full), the composite z-score in test [1] is -1.38; in test [3] it was 0.0426; in [4] it was -0.179; in test [5], -0.515; in [6], -0.262; in test [7], 0.0036. Moreover, the composite z-score is 0.179 in [8]; 0.906 in test [9]; 0.204 in test [10]; -0.764 in test [11]; -0.649 in test [12]; 0.138 in test [13]. In addition, the composite z-score in [14] is -0.875; in [15] it was 1.23; in test [16] it was 1.12; in test [18] it was 1.5; in test [19], -0.578. Besides, in [2], the composite Z-score was -0.162 (inactive). The figures for the z-score in test [17] and in test [20] were -0.168 and -0.8 (inactive), respectively.
Consider `CC(C)NC(=O)[C@@H]1c2ccccc2C(=O)N(Cc2cc(F)cc(C(F)(F)F)c2)[C@H]1c1ccc(CO)cc1`, for which the composite z-score in test [1] was -0.448; in test [3], -0.402; in test [4], -0.111; in [5], 0.741; in test [6], 1.34; in test [7], -0.126. The composite z-score was -0.096 in [8]; -0.556 in test [9]; -0.94 in test [10]; -0.905 in [11]; -0.194 in test [12]; 0.434 in test [13]. For the same compound, the composite z-score was -1.41 in [14]; -1.12 in test [15]; -0.612 in test [16]; -1.89 in test [18]; -1.21 in test [19]. Besides, the composite Z-score in test [2] was 0.115 (inactive). For the same compound, the figures for the z-score in [17] and in [20] were 2.84 and -0.758 (inactive), respectively.
Regarding `CCN(CC)c1ccc(N2CC=CC34O[C@@H]5C=CCOC(=O)[C@@H]5[C@H]3C(=O)N(C(CO)C(C)C)[C@@H]4C2=O)cc1` (stereo not given in full), the composite z-score in [1] was -0.819; in test [3], -0.405; in test [4], -0.104; in test [5], -0.604; in test [6], -0.408; in [7] it was 0.23. The composite z-score in test [8] is -0.635; in test [9] it was -0.42; in test [10], -0.374; in [11], -1.59; in test [12], -1.27; in [13] it was -0.596. In addition, the composite z-score in [14] is -0.236; in [15], -0.529; in test [16] it was -0.208; in test [18], -0.771; in test [19], -1.13. Also, the composite Z-score in test [2] was 0.316 (inactive). Further, the z-score in test [17] is 1.39; in [20], -0.638 (inactive).
Turning to `CCCCC(=C=CC[C@@H](O)c1ccc(OCCO)cc1)C[C@@H](O)c1cc(Cl)cc(Cl)c1O`, the composite z-score in test [1] was 0.645; in test [3], 0.151; in test [4], -0.048; in test [5], 0.674; in test [6] it was 0.886; in test [7], 0.673. Also, the composite z-score in [8] was 0.661; in [9] it was -0.101; in [10], 0.486; in test [11], 0.155; in test [12], 0.597; in [13], 0.507. The composite z-score in [14] was 0.556; in test [15] it was 0.63; in test [16] it was 0.594; in [18] it was 0.255; in test [19], 1.21. Besides, the composite Z-score in [2] is 0.0371 (inactive). Moreover, the z-score in [17] was 1.28; in [20] it was -3.02 (inactive).
For `CCN(CC)c1ccc(N2CC=CC34O[C@@H]5C=CCOC(=O)[C@@H]5[C@H]3C(=O)N(C(C)CO)[C@@H]4C2=O)cc1` (stereo not given in full), the composite z-score in test [1] was -1.28; in test [3], -0.213; in test [4] it was -0.126; in [5], 0.0808; in test [6], -0.67; in [7] it was 0.0745. Besides, the composite z-score is -1.69 in test [8]; -1.35 in test [9]; -1.51 in [10]; -1.34 in test [11]; -1.28 in [12]; -1.02 in test [13]. In addition, the composite z-score in test [14] was -2.61; in test [15], -1.04; in [16], -1.13; in test [18], -1.65; in test [19], -1.07. Besides, the composite Z-score in [2] was -0.237 (inactive). Besides, the figures for the z-score in [17] and in test [20] were 1.39 and -0.822 (inactive), respectively.
